Assay results: the supplement of paper PMC6555819

Key:
Assay in all cases: PBM binding z-score (relative to random genomic background probes); higher = stronger binding; sequences stand for … in GC…GCGATTGACAGCGTAGAATGAAGG
[1] = system: FXR:RXRa (NR concentration 270 nM, RXRa partner concentration 90 nM)
Procedure, shortened: (§1)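 Probes were double-stranded and carried 34-nt variable regions with direct-repeat seeds, single-nucleotide variants, half-site ablations and random human genomic background sequences, printed on custom Agilent 4×180K protein-binding microarrays. Arrays were incubated 1 h with ligand-free nuclear receptor dimers in PBS pH 7.4, 2% milk, 0.02% Triton X-100, 1 mM DTT, 0.2 mg/mL BSA and 0.4 mg/ml salmon testes DNA. Antibodies against each partner (one per run) detected binding, and scanned fluorescence was regression-normalized. Binding z-scores use the random background probes as reference.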

[2] = system: LXRa:RXRa (NR concentration 270 nM, RXRa partner concentration 90 nM)
Procedure, shortened: as §1

[3] = system: LXRa homodimer (NR concentration 270 nM)
Procedure, shortened: as §1

[4] = system: LXRb:RXRa (NR concentration 270 nM, RXRa partner concentration 90 nM)
Procedure, shortened: as §1

[5] = system: LXRb homodimer (NR concentration 270 nM)
Procedure, shortened: as §1

[6] = system: PPARa:RXRa (NR concentration 270 nM, RXRa partner concentration 90 nM)
Procedure, shortened: as §1

[7] = system: PPARg:RXRa (NR concentration 180 nM, RXRa partner concentration 90 nM)
Procedure, shortened: as §1

[8] = system: PPARg:RXRa 270nM:90nM, anti-RXR (NR concentration 270 nM, RXRa partner concentration 90 nM)
Procedure, shortened: as §1

[9] = system: PPARg:RXRa 30nM:10nM, anti-RXR (NR concentration 30 nM, RXRa partner concentration 10 nM)
Procedure, shortened: as §1

[10] = system: PPARg:RXRa 90nM:30nM, anti-RXR (NR concentration 90 nM, RXRa partner concentration 30 nM)
Procedure, shortened: as §1

[11] = system: PPARg:RXRa DBDmut IVT, anti-RXR (DBD mutation: RXRa K156A/R161A, NR concentration 270 nM, RXRa partner concentration 90 nM)
Procedure, shortened: as §1

[12] = system: PPARg:RXRa IVT, anti-PPARg (NR concentration 270 nM, RXRa partner concentration 90 nM)
Procedure, shortened: as §1

[13] = system: PPARg DBDmut:RXRa IVT, anti-PPARg (DBD mutation: PPARg1 K132A/R137A, NR concentration 270 nM, RXRa partner concentration 90 nM)
Procedure, shortened: as §1

[14] = system: PPARg DBDmut IVT, anti-PPARg (DBD mutation: PPARg1 K132A/R137A, NR concentration 270 nM)
Procedure, shortened: as §1

[15] = system: PPARg homodimer (NR concentration 180 nM)
Procedure, shortened: as §1

[16] = system: PXR:RXRa (NR concentration 270 nM, RXRa partner concentration 90 nM)
Procedure, shortened: as §1

[17] = system: PXR homodimer (NR concentration 270 nM)
Procedure, shortened: as §1

[18] = system: RARa:RXR (NR concentration 270 nM, RXRa partner concentration 90 nM)
Procedure, shortened: as §1

[19] = system: RARa homodimer (NR concentration 270 nM)
Procedure, shortened: as §1

[20] = system: RARb:RXRa (NR concentration 270 nM, RXRa partner concentration 90 nM)
Procedure, shortened: as §1

Row | Sequence | PBM binding z-score [1] | PBM binding z-score [2] | PBM binding z-score [3] | PBM binding z-score [4] | PBM binding z-score [5] | PBM binding z-score [6] | PBM binding z-score [7] | PBM binding z-score [8] | PBM binding z-score [9] | PBM binding z-score [10] | PBM binding z-score [11] | PBM binding z-score [12] | PBM binding z-score [13] | PBM binding z-score [14] | PBM binding z-score [15] | PBM binding z-score [16] | PBM binding z-score [17] | PBM binding z-score [18] | PBM binding z-score [19] | PBM binding z-score [20]
1 | TAGACTAGGTCATTGGGCCAGTATAGTACGCATC | 3.51 | 2.61 | 0.548 | 1.56 | 0.785 | 3.89 | 5.62 | 5.24 | 2.45 | 4.58 | 5.72 | 6.51 | 1.28 | 0.786 | 1.15 | 1.2 | 0.294 | 1.65 | 0.657 | 3.45
2 | GATACAGGGTCAGCTAGAAGCCAGAGTATGGAAA | 4.4 | 2.38 | -0.483 | 2.13 | -0.479 | 4.45 | 3.76 | 3.04 | 1.33 | 1.83 | 1.32 | 2.21 | -0.0163 | -0.227 | 2.08 | 1.64 | 0.0123 | 2.84 | -0.0258 | 3.78
3 | CCTCGGAGGACAACAGGAGGTGAGAGCTGCCAGA | -0.0702 | -0.357 | -0.536 | -0.619 | -0.875 | -0.108 | 0.133 | -0.73 | -0.83 | -0.93 | 0.262 | 0.245 | -1.46 | -1.64 | -0.411 | -0.513 | -0.0477 | -0.183 | -0.132 | 1.13
4 | TAGCCTAGGTCATCGGGCCAGTATAGTACGCATC | 4.52 | 3.33 | 0.51 | 2.29 | 0.0366 | 3.91 | 3.13 | 3.04 | 0.482 | 2.16 | 1.44 | 3.19 | 0.181 | -0.303 | 1.03 | 1.81 | -0.265 | 2.58 | -0.0244 | 3.9
5 | CCTTACGGGTCACTGACAGGGTATAGCATTTGGA | 4.47 | 3.35 | 0.0232 | 2.72 | -0.363 | 4.64 | 3.98 | 4.07 | 1.2 | 2.69 | 2.63 | 3.31 | 0.282 | 0.192 | 1.91 | 2.87 | -0.101 | 3.64 | 0.315 | 3.73
6 | GCATATAGGTAATACAAGGTGAAAATCCGATTGT | 0.325 | 1.44 | 0.125 | 0.602 | -0.207 | 1.5 | 1.55 | 1.09 | 0.599 | 0.773 | 3.55 | 3.21 | 0.778 | 0.777 | 0.494 | 0.273 | 0.142 | 1.85 | 0.843 | 0.306
7 | TGAATGAGGTTAAAGTTCAGGGAACGTGGCGTCG | 5.71 | 4.98 | 2.46 | 3.68 | 0.344 | 6.3 | 9.26 | 8.25 | 8.5 | 9.05 | 2.35 | 5.08 | 1.25 | 1.55 | 1.98 | 5.23 | 0.746 | 6.19 | 0.262 | 3.63
8 | CCTTACGGGTCACGAGGTTATACCACGACGAGCG | 6.99 | 4.85 | 0.42 | 4.37 | -0.0941 | 6.07 | 6.94 | 6.43 | 3.65 | 5.65 | 4.05 | 5.31 | 1.4 | 2.59 | 3.29 | 4.71 | 0.172 | 6.09 | 0.951 | 4.45
9 | GCTAGTTGGTCAGTAAAAGGTCACTCACCGGTCG | 2.88 | 3.91 | 4.1 | 3.49 | 0.861 | 3.87 | 1.93 | 4.19 | 1.77 | 3.49 | 1.28 | 2.47 | -0.335 | 0.0493 | 3.31 | 4.53 | 0.779 | 5.19 | 1.56 | 4.12
10 | CAAACTAGGTCAAGAGGTCAATGTCCGCTTCCCG | 6.4 | 6.19 | 5.74 | 4.72 | 1.58 | 6.11 | 9.5 | 7.94 | 6.68 | 8 | 8.38 | 8.12 | 2.46 | 0.644 | 3.95 | 5.63 | 1.52 | 6.79 | 2.12 | 5.3
11 | AGTCAAAGTCCAGGACGAGGTAACGTAAAGCACG | -0.263 | -0.424 | -0.518 | -0.388 | -0.767 | 0.01 | 0.733 | -0.294 | -0.119 | -0.153 | -0.362 | -0.000589 | 0.282 | 0.0417 | -0.362 | -0.248 | -0.347 | -0.00617 | -0.392 | 0.916
12 | ATATGTAGGTTAAGGGTCATTCTGGTTGGTTCGC | 5.42 | 4.75 | 3.48 | 4.51 | 1.56 | 6.65 | 11.4 | 9.66 | 10.5 | 11.5 | 7.57 | 7.51 | 2.31 | 1.76 | 4.67 | 4.85 | 1.04 | 5.63 | 2.03 | 3.56
13 | ATCTCTAGGTAAGACTCAGTTCAGTGACGAACGC | 0.592 | 0.636 | 0.724 | 0.467 | 0.883 | 0.279 | 0.47 | 0.379 | 0.0999 | 0.176 | 2.2 | 1.36 | 0.803 | 0.863 | 0.854 | 1.11 | 2.01 | 0.642 | 1.18 | 0.528
14 | AGAACGAGTGCACGCTGAGTTGATAGCAGAGTAG | -0.478 | -0.297 | -0.632 | -0.327 | -1.13 | 0.0263 | 0.542 | -0.2 | -0.197 | -0.307 | -0.434 | 0.0753 | 0.194 | -0.145 | -0.176 | 0.739 | 0.603 | -0.0592 | -0.662 | 0.298
